According to PubChem BioAssay (NCATS):
Records with an inconclusive call do not appear. Values without a mark were called inactive. Active and inactive are the calls of the source. Unless noted, calls follow the shape of the full dose curve.

test: Primary qHTS for small molecule stabilizers of the endoplasmic reticulum resident proteome: Secreted ER Calcium Modulated Protein (SERCaMP) assay (AID 1508630; active = well fitted inhibition curve with a large enough effect; also: % is scaled to controls: 0 for no effect and ±100 for the full control effect); details: SH-SY5Y GLuc-SERCaMP (Gaussia luciferase released on ER calcium loss) secretion, thapsigargin, luminescence; series mostly up to 38.4 µM; activity change, negative = inhibition: at the top concentration
Summary of the method: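 GLuc-SERCaMP-expressing SH-SY5Y cells, pretreated 16 h with compound, are challenged with thapsigargin to empty ER calcium stores; after 4 h, coelenterazine is added directly to the medium and luminescence is imaged.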

Row | Structure (SMILES) | activity change, negative = inhibition [%] | Potency
1 | COc1cccc(C(=O)CCN[C@@H](C)[C@H](O)c2ccccc2)c1 | -16.8 | –
2 | CC(C)(C)NCC(O)c1cc(Cl)c(N)c(C(F)(F)F)c1 (stereo not drawn) | 10.7 | –
3 | O=C(Nc1ccc(Br)cc1)c1cc(Br)cc(Br)c1O | 179 | –
4 | COc1ccc2c(c1OC)C(=O)O[C@H]2[C@@H]1c2cc3c(cc2CCN1C)OCO3 | – | inactive
5 | C[C@](O)(CS(=O)(=O)c1ccc(F)cc1)C(=O)Nc1ccc(C#N)c(C(F)(F)F)c1 | 166 | –
6 | O=c1c(C2CC(c3ccc(-c4ccc(Br)cc4)cc3)Cc3ccccc32)c(O)sc2ccccc12 (stereo not drawn) | 3.15 | –

test: A High-Content qHTS Against Drug Library for the Identification of Small Molecules that Inhibit DYT1 Early Onset Primary Dystonia-Associated Cell Pathology (AID 1645839); details: HEK293 Flp-In EGFP-delE TorsinA, punctate imaging, 48 h; series mostly up to 46.1 µM; % pathology change, negative = correction: at the top concentration
Summary of the method: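 Flp-In T-REx 293 cells with tetracycline-inducible EGFP-delE hTOR1A (WT EGFP-hTOR1A as reference), 800 cells/well; compound added with tetracycline, 48 h at 37 C. Fixed, permeabilized cells imaged; %pathology (punctate TorsinA) primary, cell count counterscreen.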

Row | Structure (SMILES) | % pathology change, negative = correction
7 | CC(Cc1ccccc1)NCCn1cnc2c1c(=O)n(C)c(=O)n2C (stereo not drawn) | 0.18% [at 91.7 µM]
8 | CC(C)(N)Cc1ccccc1Cl | 6.72%
9 | COc1cc(CC(C)N)cc(OC)c1OC (stereo not drawn) | -7.74% [at 104 µM]
10 | CN1CC[C@]23c4c5ccc(O)c4O[C@H]2[C@@H](O)CC[C@H]3[C@H]1C5 | -1.04% [at 91.7 µM]
11 | C#CC(O)(C=CCl)CC (stereo not drawn) | -0.773%
12 | Clc1cccc(SC2CCNCC2)n1 | 6.4%
13 | CCN[C@@H](C)Cc1ccccc1 | 7.41% [at 104 µM]
14 | CC(C)NC(C)C | 10.2%
15 | COc1cc(OC)c(OC)cc1C=O | 16.6% [at 91.7 µM]
16 | NC(=O)CS(=O)C(c1ccccc1)c1ccccc1 (stereo not drawn) | -6.42%
17 | O=C(O)c1ccc(=O)[nH]c1 | 11.7%
18 | CC(=O)OCC1=C(C(=O)O)N2C(=O)[C@@H](N)[C@H]2SC1 | 0.362% [at 19.1 µM]
19 | CCC1(CC)C(=O)C=CNC1=O | 3.29%
20 | c1ccc(CN2CCNCC2)cc1 | -3.35% [at 219 µM]
21 | Clc1ccccc1N1CCNCC1 | 3.3%
22 | C=CCC1(C(C)CC)C(=O)NC(=O)NC1=O (stereo not drawn) | -0.191%

Row | Structure (SMILES) | % pathology change, negative = correction
23 | Oc1ccc(Cl)cc1 | -17.7%
24 | Nc1ccccc1C(=O)O | 20%
25 | Nc1ccc([As](=O)(O)O)cc1 | -13.6%
26 | CNCC(=O)c1ccc(O)c(O)c1 | -16.8%
27 | CC[N+]1(CC)CCC(OC(=O)C(O)(c2ccccc2)c2ccccc2)C1 (stereo not drawn) | -24.7%
28 | COc1ccc2c3c1O[C@H]1[C@H](O)CC[C@H]4[C@@H](C2)N(C)CC[C@@]341 | -28.6% [at 91.7 µM]
29 | COC(=O)[C@@H](N)CCCN/C(N)=N/[N+](=O)[O-] | 6.61%
30 | c1ccc(N2CCNCC2)cc1 | -1.8%
31 | C[C@]12CC[C@H]3[C@@H](CC[C@@]45O[C@H]4C(O)=C(C#N)C[C@]35C)[C@H]1CC[C@H]2O | 2.58%
32 | C=CCC1([C@H](C)CCC)C(=O)NC(=O)NC1=O | 8.41% [at 91.7 µM]
33 | O=[N+]([O-])O[C@H]1CO[C@H]2[C@@H]1OC[C@H]2O[N+](=O)[O-] | 7.91%
34 | CN1CC[C@]23c4c5ccc(O)c4O[C@H]2[C@@H](O)C=C[C@H]3[C@H]1C5 | 4.31% [at 91.7 µM]
35 | C[C@H]1[C@@H]2Cc3ccc(O)cc3[C@@]1(C)CCN2C | 0.0392% [at 231 µM]
36 | C[C@H](N)C(=O)c1ccccc1 | 15% [at 104 µM]
37 | CC(=O)NC1CCSC1=O (stereo not drawn) | 5.53%
38 | CC(=O)C1CCOC1=O (stereo not drawn) | -0.74%
